From PubChem BioAssay (Tox21)
Results filed as inconclusive are left out. Calls of active or inactive are those of the source. Calls follow the shape of the dose curve; as a rule, active = well fitted curve in the direction sought with a large enough effect in the repeat runs; inconclusive = weak or mixed curves; inactive = no such curve, though single readings can be large; an effect the other way counts as inactive or inconclusive.

What was measured:
[1] = A CellTox Green Cytotoxicity Assay to monitor cytotoxicity in HEK293 cells - 40 hour (AID 1224871); also: nearly all actives have a fitted effect of over 45% in size
Method in brief: (§1)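 Tox21 screen in HEK293: membrane-impermeant cyanine dye fluoresces on binding dead-cell DNA; compound pinned 5 h post-seeding, plates held at 37 C, signal read repeatedly through 40 h.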

[2] = qHTS RealTime-Glo MT Cell Viability Assay in HepG2 cells - 8 hour (AID 1224873); also: nearly all actives have a fitted effect of over 55% in size
Method in brief: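 HepG2 cells (600/well) mixed with RealTime-Glo MT reagent, settled 5 h at 37 C/5% CO2 before compound addition. Nonlytic NanoLuc luminescence from viable-cell prosubstrate reduction read repeatedly during 40 h treatment at 37 C.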

[3] = qHTS RealTime-Glo MT Cell Viability Assay in HEK293 cells - 40 hour (AID 1224874); conditions: RealTime-Glo luminescence; max response: active compounds read low; also: nearly all actives have a fitted effect of over 50% in size; also: potency is read from the fitted curve at half-maximal effect
Method in brief: (§2)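 HEK293 + NanoLuc + prosubstrate, 600 cells/well; 5 h, 37 C/5% CO2; compound 23 nL in DMSO by pintool; 37 C; luminescence read at 0, 8, 16, 24, 32 and 40 h time points.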

[4] = A CellTox Green Cytotoxicity Assay to monitor cytotoxicity in HEK293 cells - 24 hour (AID 1224875); also: series mostly up to about 77 µM; nearly all actives have a fitted effect of over 45% in size
Method in brief: as §1

[5] = A CellTox Green Cytotoxicity Assay to monitor cytotoxicity in HepG2 cells - 16 hour (AID 1224876); also: nearly all actives have a fitted effect of over 45% in size
Method in brief: (§3)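 Measurements at 0, 8, 16, 24, 32 and 40 h of treatment captured CellTox Green fluorescence in HepG2 cells that had been co-plated with reagent and preincubated 5 h at 37 C/5% CO2.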

[6] = qHTS RealTime-Glo MT Cell Viability Assay in HepG2 cells - 32 hour (AID 1224877); also: nearly all actives have a fitted effect of over 55% in size
Method in brief: (§4)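 Cell number in HepG2 cultures estimated from NanoLuc luminescence generated by metabolic reduction of a prosubstrate by living cells. The homogeneous, nonlytic format allowed repeated reads at 0, 8, 16, 24, 32 and 40 h of compound exposure.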

[7] = A CellTox Green Cytotoxicity Assay to monitor cytotoxicity in HepG2 cells - 24 hour (AID 1224878); also: nearly all actives have a fitted effect of over 45% in size; also: potency is read from the fitted curve at half-maximal effect
Method in brief: as §3

[8] = A CellTox Green Cytotoxicity Assay to monitor cytotoxicity in HepG2 cells - 40 hour (AID 1224879); also: nearly all actives have a fitted effect of over 40% in size; also: potency is read from the fitted curve at half-maximal effect
Method in brief: as §3

[9] = qHTS RealTime-Glo MT Cell Viability Assay in HEK293 cells - 0 hour (AID 1224880); also: nearly all actives have a fitted effect of over 45% in size; also: potency is read from the fitted curve at half-maximal effect; as to activity change, negative = cytotoxicity: top concentration of the series differs between compounds
Method in brief: as §2

[10] = A CellTox Green Cytotoxicity Assay to monitor cytotoxicity in HEK293 cells - 32 hour (AID 1224881); also: nearly all actives have a fitted effect of over 40% in size
Method in brief: as §1

[11] = A CellTox Green Cytotoxicity Assay to monitor cytotoxicity in HepG2 cells - 0 hour (AID 1224882); also: nearly all actives have a fitted effect of over 35% in size
Method in brief: as §3

[12] = A CellTox Green Cytotoxicity Assay to monitor cytotoxicity in HepG2 cells - 32 hour (AID 1224883); also: nearly all actives have a fitted effect of over 50% in size; also: potency is read from the fitted curve at half-maximal effect
Method in brief: as §3

[13] = A CellTox Green Cytotoxicity Assay to monitor cytotoxicity in HEK293 cells - 8 hour (AID 1224884); also: nearly all actives have a fitted effect of over 35% in size
Method in brief: as §1

[14] = qHTS RealTime-Glo MT Cell Viability Assay in HepG2 cells - 16 hour (AID 1224885); also: nearly all actives have a fitted effect of over 50% in size
Method in brief: as §4

[15] = qHTS RealTime-Glo MT Cell Viability Assay in HEK293 cells - 24 hour (AID 1224886); also: top concentration of the series differs between compounds; nearly all actives have a fitted effect of over 50% in size
Method in brief: (§5)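 Homogeneous bioluminescent viability format in HEK293 cells (600 cells/well). Following 5 h at 37 C/5% CO2, 23 nL compound was pintooled; the signal was measured repeatedly during 40 h incubation.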

[16] = qHTS RealTime-Glo MT Cell Viability Assay in HEK293 cells - 8 hour (AID 1224887)
Method in brief: as §2

[17] = A CellTox Green Cytotoxicity Assay to monitor cytotoxicity in HEK293 cells - 16 hour (AID 1224888); also: nearly all actives have a fitted effect of over 35% in size
Method in brief: as §1

[18] = qHTS RealTime-Glo MT Cell Viability Assay in HepG2 cells - 0 hour (AID 1224889); also: nearly all actives have a fitted effect of over 50% in size; also: potency is read from the fitted curve at half-maximal effect
Method in brief: as §4

[19] = A CellTox Green Cytotoxicity Assay to monitor cytotoxicity in HepG2 cells - 8 hour (AID 1224890); also: nearly all actives have a fitted effect of over 45% in size
Method in brief: as §3

[20] = qHTS RealTime-Glo MT Cell Viability Assay in HEK293 cells - 16 hour (AID 1224872)
Method in brief: as §5
% is scaled to controls: 0 for no effect and ±100 for the full control effect.

CCCCCCCCCCCC(=O)OCC(O)CO (configuration not stated)
inactive: Potency [1] | Potency [2] | max response [3] 6.6% | Potency [4] | Potency [5] | Potency [6] | Potency [7] | Potency [8] | Potency [9] | Potency [10] | Potency [11] | Potency [12] | Potency [13] | Potency [14] | Potency [15] | Potency [16] | Potency [17] | Potency [18] | Potency [19]

CC(=O)OCC(C)C
inactive: Potency [1] | Potency [20] | Potency [2] | Potency [4] | Potency [5] | Potency [6] | Potency [7] | Potency [8] | Potency [9] | Potency [10] | Potency [11] | Potency [12] | Potency [13] | Potency [14] | Potency [15] | Potency [16] | Potency [19]

CC(C)N(C)C
inactive: Potency [1] | Potency [2] | max response [3] 0.0453% | Potency [4] | Potency [5] | Potency [6] | Potency [7] | Potency [8] | Potency [9] | Potency [10] | Potency [11] | Potency [12] | Potency [13] | Potency [14] | Potency [15] | Potency [16] | Potency [17] | Potency [18] | Potency [19]

C=C(C)c1ccccc1
inactive: Potency [1] | Potency [20] | Potency [2] | Potency [4] | Potency [5] | Potency [6] | Potency [7] | Potency [8] | Potency [9] | Potency [10] | Potency [11] | Potency [12] | Potency [13] | Potency [14] | Potency [16] | Potency [17] | Potency [18]

O=C(NS(=O)(=O)/C=C/c1ccccc1)c1ccc(F)cc1Cl
inactive: Potency [1] | Potency [20] | Potency [2] | Potency [4] | Potency [6] | Potency [10] | Potency [11] | Potency [13] | Potency [14] | Potency [15] | Potency [16] | Potency [17] | Potency [19]
active: Potency [7] 54.9 µM | Potency [8] 54.9 µM | Potency [9] 12.3 µM | Potency [12] 54.9 µM | Potency [18] 19.5 µM

CC(C)C(=O)OCCOc1ccccc1
inactive: Potency [1] | Potency [2] | max response [3] 2.62% | Potency [4] | Potency [5] | Potency [6] | Potency [7] | Potency [8] | Potency [9] | Potency [10] | Potency [11] | Potency [12] | Potency [13] | Potency [14] | Potency [16] | Potency [17] | Potency [18] | Potency [19]

CC(C)(O)CCc1ccccc1
inactive: Potency [1] | Potency [2] | max response [3] -8.47% | Potency [4] | Potency [5] | Potency [6] | Potency [7] | Potency [8] | Potency [9] | Potency [10] | Potency [11] | Potency [12] | Potency [13] | Potency [14] | Potency [16] | Potency [17] | Potency [18]

Nc1ccc(NC(=O)c2ccc(N)cc2)cc1
inactive: Potency [1] | Potency [20] | Potency [2] | Potency [4] | Potency [5] | Potency [7] | Potency [8] | Potency [9] | Potency [10] | Potency [11] | Potency [12] | Potency [13] | Potency [14] | Potency [15] | Potency [16] | Potency [17] | Potency [18] | Potency [19]

COC(=O)c1sccc1S(N)(=O)=O
inactive: Potency [1] | Potency [20] | Potency [2] | Potency [4] | Potency [5] | Potency [6] | Potency [7] | Potency [9] | Potency [10] | Potency [11] | Potency [13] | Potency [14] | Potency [15] | Potency [16] | Potency [17] | Potency [18] | Potency [19]

CCCCCCCCCCCCCCN(C)C
inactive: cytotoxicity increase [1] -34.7% [at 15.8 µM] | viability change, negative = cytotoxic [2] -0.602% [at 15.8 µM] | max response [3] -29.2% | activity change [4] -31.5% [at 15.8 µM, active compounds read high] | cytotoxicity increase [5] -1.78% [at 15.8 µM] | activity change, negative = cytotoxic [6] 5.76% [at 15.8 µM] | cytotoxicity [7] -3.33% [at 15.8 µM] | cytotoxicity increase [8] -7.14% [at 15.8 µM] | activity change, negative = cytotoxicity [9] 0% [at 15.8 µM] | cytotoxicity increase [10] -32.2% [at 15.8 µM] | cytotoxicity [11] -1.15% [at 15.8 µM] | cytotoxicity increase [12] -7.28% [at 15.8 µM] | cytotoxicity increase [13] -28% [at 15.8 µM] | activity change, negative = cytotoxic [14] -0.238% [at 15.8 µM] | activity change [17] -30.9% [at 15.8 µM, active compounds read high] | cytotoxicity increase [19] -1.47% [at 15.8 µM]

COc1ccc(/C=C/C(=O)c2ccc(OC)cc2OC)cc1
inactive: Potency [1] | Potency [20] | Potency [2] | Potency [4] | Potency [5] | Potency [6] | Potency [9] | Potency [10] | Potency [11] | Potency [13] | Potency [14] | Potency [15] | Potency [17] | Potency [18]

CC1CCCC(=O)C1=O (configuration not stated)
inactive: Potency [1] | Potency [20] | Potency [2] | Potency [4] | Potency [5] | Potency [6] | Potency [9] | Potency [10] | Potency [11] | Potency [13] | Potency [14] | Potency [16] | Potency [17] | Potency [18]

CC(C)COC(=O)COc1cc(Cl)c(Cl)cc1Cl
inactive: Potency [1] | Potency [20] | Potency [2] | Potency [4] | Potency [5] | Potency [6] | Potency [7] | Potency [8] | Potency [9] | Potency [10] | Potency [11] | Potency [12] | Potency [13] | Potency [14] | Potency [16] | Potency [18] | Potency [19]

COc1cc(NCc2ccc3nc(N)nc(N)c3c2C)cc(OC)c1OC
inactive: Potency [1] | Potency [2] | Potency [4] | Potency [5] | Potency [6] | Potency [7] | Potency [8] | Potency [9] | Potency [10] | Potency [11] | Potency [12] | Potency [13] | Potency [14] | Potency [18] | Potency [19]
active: Potency [3] 23.9 nM
